# Assay results published in the OligoGym collection.
# Assays:
# Test in all cases: pooled miR-30 sensor sort-seq; sequence = guide strand
# Conditions in all cases: shRNA
# MYO1F = molecular target: MYO1F
# MYST4 = molecular target: MYST4
# NDUFA9 = molecular target: NDUFA9
# NDUFA7 = molecular target: NDUFA7
# NDUFAB1 = molecular target: NDUFAB1
# NDE1 = molecular target: NDE1
# NCSTN = molecular target: NCSTN
# Further: reference of the scale not given here.
sequence,measurement,setting,value
TTGTTGTTGCGCACAGTCTTGG,sensor-assay potency score (higher = more potent),MYO1F,-0.625
TTGAGTCTCGGCACAATCCTGA,sensor-assay potency score (higher = more potent),MYST4,0.672
TTGGCTTTTAGCACCATCTGGA,sensor-assay potency score (higher = more potent),MYST4,0.342
TTTAACTGTCTTCCAGCCCAAG,sensor-assay potency score (higher = more potent),NDUFA9,-1.24
TGACTGAGGAACGTCCACCTTT,sensor-assay potency score (higher = more potent),NDUFA9,-0.755
TTGTTGGAGAGCTTGTGGCTAG,sensor-assay potency score (higher = more potent),NDUFA7,-0.163
TAATCTACAATTTCTTGTGGAC,sensor-assay potency score (higher = more potent),NDUFAB1,-0.35
TCTCCTGGTAGCGTAGCTGCAG,sensor-assay potency score (higher = more potent),NDUFA7,-1.09
ATTGTTGGAGAGCTTGTGGCTA,sensor-assay potency score (higher = more potent),NDUFA7,-0.402
ACAACTGTGTAACTCTACCAGG,sensor-assay potency score (higher = more potent),NDUFAB1,-1.08
TTGATGACCACATTGCTGTGTT,sensor-assay potency score (higher = more potent),NDUFA9,0.542
TTGCTGTGTTGTACTACTCGTC,sensor-assay potency score (higher = more potent),NDUFA9,-0.266
TTCGCTTGGAGATCTCCTGGTA,sensor-assay potency score (higher = more potent),NDUFA7,0.453
TTAAGGAATCTATCCTCTCTTC,sensor-assay potency score (higher = more potent),NDUFA9,-0.535
TTCAATTTGTTGCAGCTGCGTC,sensor-assay potency score (higher = more potent),NDE1,-0.561
TTGGAGTAAACACCAAACCCAT,sensor-assay potency score (higher = more potent),NCSTN,-1.26
TACAGCAGAGCTCTCTGCTGGC,sensor-assay potency score (higher = more potent),NDUFA7,-0.355
TTTGCTTGCTCCAGCTCTCTGA,sensor-assay potency score (higher = more potent),NDE1,-0.321
TATAGGACCAAACCGATGCATA,sensor-assay potency score (higher = more potent),NDUFA9,-1.43
TCTCTGAACAGATTCCAGGAGA,sensor-assay potency score (higher = more potent),NDE1,-0.696
AAGACAAACATGACATTGCGGG,sensor-assay potency score (higher = more potent),NCSTN,-0.588
TTCAACTCCAGCTTCCTTGGAC,sensor-assay potency score (higher = more potent),NDUFA9,0.368
TTCAGCTTCATATTCTCGGCTT,sensor-assay potency score (higher = more potent),NDE1,0.137
TTGCTTGCTCCAGCTCTCTGAT,sensor-assay potency score (higher = more potent),NDE1,-1.21
TCTGTTTGTAGGTCATCGCCAG,sensor-assay potency score (higher = more potent),NDE1,-0.347
TTGATTTGGACAACCAGCGGCA,sensor-assay potency score (higher = more potent),NDE1,-0.226
TTGTGGCTAGGACCCACAGGGA,sensor-assay potency score (higher = more potent),NDUFA7,-1.83
AATTAGGTCACATTCTCCCTGG,sensor-assay potency score (higher = more potent),NDUFA7,-0.0171
TTCTCGGAGTTCCTCTTGCGTA,sensor-assay potency score (higher = more potent),NDE1,-1.4
TGTGTTGTACTACTCGTCGGAT,sensor-assay potency score (higher = more potent),NDUFA9,-0.517
TCTCAGTGGCAGCTACAGCAGA,sensor-assay potency score (higher = more potent),NDUFA7,-0.927
TTTTCGGACAGGAGGTCTCTGT,sensor-assay potency score (higher = more potent),NDE1,-0.635
AGGAGCTGGAGTCACCGCCTTC,sensor-assay potency score (higher = more potent),NDUFA7,-1.6
TGTAATCTACAATTTCTTGTGG,sensor-assay potency score (higher = more potent),NDUFAB1,0.132
TTAAACTTGAGCTGGGTCCTCG,sensor-assay potency score (higher = more potent),NDE1,-0.477
TAAAACTAGAAGTGATACCTGA,sensor-assay potency score (higher = more potent),NDUFA7,0.222
